From PubChem
CHX counter: affects cycloheximide protein synthesis inhibition readout, counter-screen; cell reporter, cycloheximide protein synthesis inhibition counterscreen; 12% of 300,000 active; max response, %; in the data active = max response mostly above about 13%, no sharp cut-off; inactive = mostly below about 14%; also: read at 38.3 µM for the half of the compounds with a filed dose; 0% is about no effect
Shiga inhibitor: inhibitors of Shiga toxin in Vero cells; Vero cells, Shiga toxin protein synthesis inhibition reporter; inhibition, % at 38.7 µM; 9.2% of 290,000 active; in the data active = inhibition mostly above about 28%, no sharp cut-off; inactive = mostly below about 43%; also: 0% is about no effect
SARS PLP yeast: inhibitors of SARS-CoV papain-like protease in yeast | S. cerevisiae expressing SARS-CoV PLpro, growth rescue | 0.19% of 330,000 active | Potency, µM (doses to about 32.9 µM), for inactives: at the highest dose activity, positive = growth rescue, most hits filed as activators | AID 485353; also: potency is read from the fitted curve at half-maximal effect; 0% is about no effect; nearly all actives have a fitted effect of over 55% in size
Pf growth 96h: P. falciparum growth inhibition at 96 hour, primary screen for plastid delayed-death inhibitors. P. falciparum luciferase reporter growth, 96 h. Potency, µM (doses to about 28.7 µM), for the others: at the highest dose activity change, negative = inhibition, hits mostly inhibitors. 6.9% of 320,000 active; active = well fitted inhibition curve with a large enough effect; inconclusive = small, poorly fitted or top-dose-only effect, or another doubt; inactive = no such curve, though single readings can be large or run the other way; also: potency is read from the fitted curve at half-maximal effect; % is scaled to controls: 0 for no effect and ±100 for the full control effect
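Readout is luminescence from an integrated firefly luciferase in P. falciparum. Red cells, 2% hematocrit and 0.05% parasitemia final, were cultured with compound through two parasite generations (96 hours) at 37 C, 5% CO2.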
NS1 function inh: inhibitors of influenza NS1 protein function | Potency, µM (titrated, usually from 46.1 µM), without a hit: top-dose activity, positive = more growth | AID 2326 | 0.4% of 270,000 active; also: potency is read from the fitted curve at half-maximal effect; actives are rising curves; nearly all actives have a fitted effect of over 50% in size
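Read-out: OD600 growth recovery of NS1-expressing budding yeast. Cells grown overnight at 30C in -URA glucose medium, washed, resuspended and diluted 1:100 in 2% galactose assay medium, pH 6.0. Same strain lacking NS1 served as positive control.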
Pf growth 48h: P. falciparum growth inhibition at 48 hours (one generation); P. falciparum luciferase growth in erythrocytes, 48 h; Potency, µM (highest dose often 28.7 µM), for the others: at the top dose activity change, negative = inhibition, usual class: inhibitors; 5.9% of 310,000 active; AID 504832; active = well fitted inhibition curve with a large enough effect; inconclusive = small, poorly fitted or top-dose-only effect, or another doubt; inactive = no such curve, though single readings can be large or run the other way; also: potency is read from the fitted curve at half-maximal effect; % is scaled to controls: 0 for no effect and ±100 for the full control effect
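Parasite viability was followed by luminescence of a genomically integrated firefly luciferase. Cultures held 0.1% parasitemia at 2% hematocrit (final), incubated under 5% CO2 at 37 C.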
* = called active by the depositor; [ ] = remark or other dose. The list is not random: actives were taken first. Their share in the collection is about 21%. Unless noted, calls follow the shape of the full dose curve.

Results for C=CCOc1ccc(C(=O)Nc2ccccc2C(=O)NCc2cccnc2)cc1 ?
CHX counter: -2; Shiga inhibitor: -7; SARS PLP yeast: -7%; Pf growth 96h: 12%; NS1 function inh: 4%; Pf growth 48h: 12µM*

What do the screens show for `CC(C)(C)C(=O)Nc1cccc(-c2nnc(-c3cccc(NC(=O)C(C)(C)C)c3)o2)c1`?
CHX counter: 1; Shiga inhibitor: 10; SARS PLP yeast: 13%; Pf growth 96h: inconclusive; NS1 function inh: -2%; Pf growth 48h: 4.7µM*

Results for CCOc1ccc(C(=O)Nc2ccc(N3CCN(C)CC3)cc2)cc1 ?
CHX counter: 12; Shiga inhibitor: 15; SARS PLP yeast: 1%; Pf growth 96h: -16%; NS1 function inh: -3%; Pf growth 48h: 4%

Results for CC1(C)CC(c2nc(-c3ccc([N+](=O)[O-])cc3)cs2)CCO1 (stereo not given) ?
CHX counter: 17*; Shiga inhibitor: 43; SARS PLP yeast: -3%; Pf growth 96h: 10%; Pf growth 48h: 21%

What do the screens show for `COc1ccc(C(C)=O)cc1CC(C(=O)c1ccc(C)c(C)c1)N(C)C` (stereo not given)?
CHX counter: -1; Shiga inhibitor: 15; SARS PLP yeast: -19%; Pf growth 96h: -13%; NS1 function inh: 4%; Pf growth 48h: -29%

What do the screens show for `CCCCCCCCNC(=O)/C(C#N)=C/c1ccc(SC)cc1`?
CHX counter: 7; Shiga inhibitor: -2; SARS PLP yeast: -4%; Pf growth 96h: -28%; NS1 function inh: 3%; Pf growth 48h: 18%

How did Cc1cc(=O)n2nc(N3CCC(C(=O)NCc4ccccc4F)CC3)sc2n1 do in these assays?
CHX counter: -1; Shiga inhibitor: -11; SARS PLP yeast: 11µM*; Pf growth 96h: inconclusive; NS1 function inh: 9%; Pf growth 48h: -6%

What do the screens show for `O=C(c1ccco1)N(CCC(c1ccccc1)c1ccco1)Cc1ccc(F)cc1` (stereo not given)?
CHX counter: 22*; Shiga inhibitor: 20; SARS PLP yeast: -21%; Pf growth 96h: inconclusive; NS1 function inh: 3%; Pf growth 48h: inconclusive

How did O=S(=O)(Nc1cccc2c1ccc1cccn12)c1cccs1 do in these assays?
CHX counter: 9; Shiga inhibitor: -11; SARS PLP yeast: -6%; Pf growth 96h: 23%; NS1 function inh: 21%; Pf growth 48h: 16%

Results for Cc1nonc1NC(=O)OCCN1CCOC1=O ?
CHX counter: -6; Shiga inhibitor: 4; SARS PLP yeast: 2%; Pf growth 96h: 6.6µM*; NS1 function inh: 4%; Pf growth 48h: inconclusive

Results for CC1SC(=NC(=O)c2ccco2)NC1=O (stereo not given) ?
CHX counter: 0; Shiga inhibitor: 21; SARS PLP yeast: 2%; NS1 function inh: 0%; Pf growth 48h: 39%

What do the screens show for `CCOC(=O)CC1CCCCN1C(=O)c1ccc2oc(CCc3ccccc3)nc2c1` (stereo not given)?
CHX counter: 17*; Shiga inhibitor: 34*; SARS PLP yeast: -1%; Pf growth 96h: inconclusive; NS1 function inh: -14%; Pf growth 48h: -18%

Results for Cc1ccc(S(=O)(=O)NC(Cc2ccccc2)C(=O)O)cc1C (stereo not given) ?
CHX counter: -3; Shiga inhibitor: -4; SARS PLP yeast: 1%; Pf growth 96h: -8%; NS1 function inh: 4%; Pf growth 48h: -1%

Results for CC(C)(C)OC(=O)[C@H](Cc1ccccc1)NC(=O)c1nc[nH]c1C(=O)NCc1ccccc1 ?
CHX counter: -3; Shiga inhibitor: -9; SARS PLP yeast: -2%; Pf growth 96h: 1%; NS1 function inh: 22%; Pf growth 48h: -1%

What do the screens show for `O=C1Cc2cc(S(=O)(=O)NCc3ccc(F)cc3)ccc2N1`?
SARS PLP yeast: 5%

What do the screens show for `COC(=O)c1[nH]c2cc(OC)c(OC)cc2c1/C=N/Nc1ccccc1`?
CHX counter: 12; Shiga inhibitor: 29; SARS PLP yeast: -9%; Pf growth 96h: inconclusive; NS1 function inh: -2%; Pf growth 48h: 0%

How did Cc1c(Cl)cccc1Nc1nc(N)nc(CN2CCc3ccccc3C2)n1 do in these assays?
CHX counter: 4; Shiga inhibitor: -17; SARS PLP yeast: -10%; NS1 function inh: 1%; Pf growth 48h: 9.3µM*

What do the screens show for `COc1ccc(N2C(=O)C3[C@@H](C2=O)C2(Cl)C(Cl)=C(Cl)C3(Cl)C2(OC)OC)cc1` (stereo not given in full)?
CHX counter: 0; Shiga inhibitor: -8; SARS PLP yeast: 13%; Pf growth 96h: 7%; NS1 function inh: 3%; Pf growth 48h: 5%

How did CN(C(=O)c1ccccc1[N+](=O)[O-])c1ccccc1C(=O)NCc1ccccc1 do in these assays?
CHX counter: -3; Shiga inhibitor: -3; SARS PLP yeast: 4%; Pf growth 96h: -22%; NS1 function inh: 11%; Pf growth 48h: inconclusive

What do the screens show for `COc1cc2ccccc2cc1C(=O)Nc1cc(C)ccn1`?
CHX counter: 42*; Shiga inhibitor: 104*; SARS PLP yeast: -10%; Pf growth 96h: 14%; NS1 function inh: -28%; Pf growth 48h: 70%

How did O=C(COC(=O)CCc1nc2ccccc2s1)Nc1nc(-c2ccccc2)cs1 do in these assays?
CHX counter: 18*; Shiga inhibitor: 47*; SARS PLP yeast: 2%; Pf growth 96h: 38%; NS1 function inh: 8%; Pf growth 48h: 40%

Results for COCCN(Cc1cc2c(C)cc(C)cc2nc1Cl)C(=O)c1ccccc1F ?
CHX counter: 1; Shiga inhibitor: -12; SARS PLP yeast: 0%; Pf growth 96h: 1.9µM*; Pf growth 48h: inconclusive

Results for O=S(=O)(c1ccccc1)[C@@]1(c2ccccc2)C[C@@H]2ON=C(c3cccc(-c4ccccc4)c3)[C@@H]2C1 ?
SARS PLP yeast: 0%; Pf growth 96h: inconclusive; Pf growth 48h: 7.4µM*

Results for CN(CC(=O)Nc1ncn[nH]1)S(=O)(=O)c1ccc(Br)cc1 ?
CHX counter: -1; Shiga inhibitor: -32; SARS PLP yeast: 5%; Pf growth 96h: 4%; NS1 function inh: 2%; Pf growth 48h: -11%

Results for O=C(CN1C(=O)S/C(=C\c2cccs2)C1=O)Nc1ccc(O)c(C(=O)O)c1 ?
CHX counter: -3; Shiga inhibitor: 7; SARS PLP yeast: 8%; Pf growth 96h: 10µM*; NS1 function inh: 19%; Pf growth 48h: -12%

What do the screens show for `COc1ccc(C2CC(=O)c3sc(NC(C)=O)nc3C2)cc1` (stereo not given)?
CHX counter: 20*; Shiga inhibitor: active; SARS PLP yeast: 19%; Pf growth 96h: inconclusive; NS1 function inh: 18%; Pf growth 48h: inconclusive

What do the screens show for `Cc1cc(Cl)ccc1OCC(=O)NCCC(=O)O`?
CHX counter: -2; Shiga inhibitor: -2; SARS PLP yeast: -2%; Pf growth 96h: -16%; NS1 function inh: 1%; Pf growth 48h: 0%
